Values joined by “and” are separate entries in the source; they are usually repeats but may differ in a detail not shown here. Equal values may be shown once. Active and inactive are the calls of the source. Unless noted, no stated cut-off is given here; in the data, active means inhibition above about 80%; inactive means the rest.
Columns and labels:
[1] = LFS_MB_P medulloblastoma growth inhibition, cell-based, chromothripsis tumors, cisplatin or BGB combos (AID 1671449); details: LFS_MB_P medulloblastoma cells;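 further: cells exposed for 96 hours; 0% = vehicle DMSO and 100% = killing by high DMSO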
[2] = HDN33 neuroblastoma growth inhibition, cell-based, chromothripsis tumors, cisplatin or BGB combos (AID 1671450); details: HDN33 neuroblastoma cells, stronger effect = higher value;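 further: cells exposed to compound for four days; 0% = vehicle DMSO and 100% = cell killing by high DMSO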
[3] = ICB984 medulloblastoma cell growth inhibition, synergistic combos for chromothripsis tumors, cisplatin or BGB combos (AID 1671451; call rule not given here;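 further: cells exposed for 96 hours before readout; 0% = vehicle DMSO and 100% = killing by high DMSO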); details: ICB984 medulloblastoma cells, drug combinations, stronger effect = higher value
[4] = LFS_MB_1R medulloblastoma cell growth inhibition, synergistic combos for chromothripsis tumors, cisplatin or BGB combos (AID 1671452); details: LFS_MB_1R medulloblastoma cells, stronger effect = higher value;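 further: cells exposed for 96 hours before readout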
[5] = HTB85 osteosarcoma cell growth inhibition, synergistic combos for chromothripsis tumors, BGB or cisplatin IC20 combos (AID 1671453); details: HTB85 osteosarcoma cells, drug combinations, stronger effect = higher value;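 further: cells exposed for 96 hours before readout; 0% = vehicle DMSO and 100% = high DMSO killing control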
[6] = CRL2098 osteosarcoma cell growth inhibition, synergistic combos for chromothripsis tumors, BGB or cisplatin IC20 combos (AID 1671454); details: CRL2098 osteosarcoma cells, drug combinations, stronger effect = higher value;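 further: cells exposed for 96 h before readout; 0% = vehicle DMSO and 100% = killing by high DMSO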
[7] = HD-MB03 medulloblastoma cell growth inhibition, synergistic combos for chromothripsis tumors, BGB or cisplatin IC20 combos (AID 1671455; in the data active means inhibition above about 83%;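 further: 0% = vehicle DMSO and 100% = high DMSO as cytotoxic control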); details: HD-MB03 medulloblastoma cells, stronger effect = higher value
[8] = UWB1.289 ovarian carcinoma cell growth inhibition, synergistic combos for chromothripsis tumors, BGB or cisplatin combos (AID 1671456); details: UWB1.289 ovarian carcinoma cells, stronger effect = higher value;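 further: cells exposed to compound for four days; 0% = vehicle DMSO and 100% = killing by high DMSO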
[9] = LFS_MB_2R medulloblastoma cell growth inhibition, synergistic combos for chromothripsis tumors, cisplatin combos (AID 1671457); details: LFS_MB_2R medulloblastoma cells, stronger effect = higher value;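 further: cells exposed to compound for four days before readout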
[10] = MDA-MB-436 breast carcinoma cell growth inhibition, synergistic combos for chromothripsis tumors, BGB or cisplatin combos (AID 1671458; call rule not given here;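 further: cells exposed for 96 hours; 0% = vehicle DMSO and 100% = killing by high DMSO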); details: MDA-MB-436 breast carcinoma growth inhibition, drug combinations, stronger effect = higher value
[11] = UWB1.289_BRCA1 ovarian cancer growth, cell-based, BGB or cisplatin combinations (AID 1671459); details: UWB1.289 BRCA1 ovarian carcinoma, drug combinations, stronger effect = higher value
[12] = human astrocyte viability loss, single and combined drugs, cytotoxicity control for chromothriptic childhood tumor combination screen, cell-based, BGB or cisplatin IC20 combos (AID 1671460); details: Human astrocytes, drug combinations, stronger effect = higher value;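 further: cells exposed to compounds for 96 hours before viability readout; 0% = vehicle and 100% = killing control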
[13] = growth inhibition of BT084 medulloblastoma cells, cell-based, ICGC_MB145, cisplatin and BGB IC40 combos (AID 1671461); details: drug combinations, stronger effect = higher value;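 further: cells exposed to drugs for 96 hours; 0% = vehicle DMSO and 100% = high DMSO full killing control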
[14] = growth inhibition of RCMB18 medulloblastoma cells, cell-based, cisplatin and BGB IC40 combos (AID 1671462); details: stronger effect = higher value;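 further: cells exposed to compound for four days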
[15] = growth inhibition of CRL1545 osteosarcoma cells, cell-based, cisplatin and BGB IC20 combos (AID 1671464); details: stronger effect = higher value;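 further: cells exposed to compound for 96 hours before readout; 0% = vehicle DMSO and 100% = high DMSO killing control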
[16] = measured here: combination with BGB IC40, at 0.05 µM
[17] = measured here: with BGB IC20 combination, at 0.5 µM
[18] = measured here: with cisplatin IC20 combination, at 0.5 µM
[19] = measured here: combination with cisplatin, at 0.5 µM
[20] = measured here: combination with cisplatin, at 5 µM

CC(=CC(=O)OCCCCCCCCC(=O)O)CC1OCC(CC2OC2C(C)C(C)O)C(O)C1O (stereo not drawn)
inhibition ([1]; at 0.5 µM, stronger effect = higher value): -17% (inactive) and -23.9% (inactive)
inhibition ([1]; measured here: combination with BGB IC20, at 0.005 µM): -2.94% and -18.6%
inhibition ([1]; measured here: combination with BGB IC40, at 0.005 µM): -25.4% and -12.1%
inhibition [1, 16]: -14.3% and -15.6%
inhibition ([1]; measured here: combination with cisplatin, at 0.5 µM, stronger effect = higher value): -17.5% and -24.1%
inhibition ([1]; measured here: combination with cisplatin, at 5 µM, stronger effect = higher value): -33.1% and 1.08%
inhibition ([2]; BGB combo, at 5 µM): -14.8% and -17.7%
inhibition ([2]; at 0.5 µM): -9.45% (inactive) and -27.8% (inactive)
inhibition ([2]; cisplatin combo, at 5 µM): 6.33% and -11.4%
inhibition [2, 17]: -8.51% and -26.5%
inhibition [2, 18]: -15.9% and -22.8%
inhibition ([2]; single agent, at 5 µM): -7.18% and -31.8%
inhibition ([3]; BGB IC20 combo, at 0.005 µM): -1.97% and -19.7%
inhibition ([3]; BGB IC40 combo, at 0.005 µM): -39% and 3.24%
inhibition ([3]; BGB IC40 combo, at 0.05 µM): -33.4% and -9.88%
inhibition ([3]; at 0.5 µM): -17% (inactive) and -12.7% (inactive)
inhibition ([3]; cisplatin combo, at 0.05 µM): -38.6% and -12.9%
inhibition ([3]; cisplatin combo, at 0.5 µM): -14.9% and -15.5%
inhibition ([3]; cisplatin combo, at 5 µM): -35% and -37.3%
inhibition ([3]; measured here: 5 uM single agent, at 5 µM): -25.3% and -26.1%
inhibition ([4]; at 0.5 µM): -33.1% (inactive) and -17.5% (inactive)
inhibition [4, 16]: -28.7% and -19%
inhibition [4, 19]: -76% and -15.9%
inhibition [4, 20]: -33.5% and -12.5%
inhibition ([5]; at 0.5 µM): -4.51% (inactive) and -3.63% (inactive)
inhibition ([5]; measured here: with BGB IC20, at 0.5 µM): -6.68% and -16.9%
inhibition ([5]; measured here: with BGB IC20, at 5 µM): 0.575% and -34.3%
inhibition ([5]; measured here: with cisplatin IC20, at 0.5 µM): -18.6% and 8%
inhibition ([5]; measured here: with cisplatin IC20, at 5 µM): -13.7% and -38.9%
inhibition ([5]; single agent, at 5 µM): 1.75% and -9.62%
inhibition ([6]; at 0.5 µM): -26.3% (inactive) and -42.8% (inactive)
inhibition ([6]; measured here: combination with BGB at IC20, at 0.5 µM): -3.72% and -29.5%
inhibition ([6]; measured here: combination with cisplatin at IC20, at 0.5 µM): -3.83% and -44%
inhibition ([7]; at 0.5 µM): -5.45% (inactive) and -14.3% (inactive)
inhibition ([7]; measured here: combo with BGB at IC20, at 0.5 µM): -13% and -2.83%
inhibition ([7]; measured here: combo with cisplatin at IC20, at 0.5 µM): -4.76% and -27.9%
inhibition ([8]; at 0.5 µM): -10.9% (inactive) and -9.1% (inactive)
inhibition ([8]; measured here: inhibition with BGB combination, at 0.05 µM): -7.06% and -24.4%
inhibition ([8]; measured here: inhibition with cisplatin combination, at 0.05 µM): -16.6% and -1.73%
inhibition ([9]; at 0.5 µM): -29.1% (inactive) and -8.5% (inactive)
inhibition [9, 19]: -31.2% and -4.9%
inhibition [9, 20]: -23.6% and -39.7%
inhibition ([10]; at 0.5 µM): -14.5% (inactive) and -24.2% (inactive)
inhibition ([10]; measured here: BGB combination, at 0.5 µM): -14.9% and -16%
inhibition ([10]; measured here: BGB combination, at 5 µM): -17.5% and -14.8%
inhibition ([10]; measured here: cisplatin combination, at 0.5 µM): -18.1% and -43.4%
inhibition ([10]; measured here: cisplatin combination, at 5 µM): -22.7% and -18.3%
inhibition ([11]; BGB combination, concentration series, at 5 µM): 0.308% and -20.1%
inhibition ([11]; at 0.5 µM): -2.59% (inactive) and -13% (inactive)
inhibition ([11]; cisplatin combination, concentration series, at 5 µM): 9.16% and -8.98%
inhibition ([12]; at 0.5 µM): 9.62% (inactive) and -5.3% (inactive)
inhibition ([12]; measured here: combo with BGB IC20, at 0.5 µM): 10.3% and 3.21%
inhibition ([12]; measured here: combo with cisplatin IC20, at 0.5 µM): 3.29% and -21.1%
inhibition ([13]; at 0.5 µM): -23.1% (inactive) and -16.1% (inactive)
inhibition ([13]; cisplatin combination, at 0.5 µM): -23.9% and -16.7%
inhibition ([13]; cisplatin combination, at 5 µM): -18.9% and -3.71%
inhibition ([13]; measured here: BGB IC40 combination 0.05 uM, at 0.05 µM): -21.3% and 12.3%
inhibition ([13]; single agent, at 5 µM): -11.4% and -22.4%
inhibition ([14]; at 0.5 µM): -6.07% (inactive) and -7.9% (inactive)
inhibition ([14]; cisplatin combo, at 5 µM): -30.1% and -5.18%
inhibition ([14]; measured here: BGB IC40 combination, at 0.05 µM): 6.38% and -10.7%
inhibition [14, 19]: 18.9% and -20.9%
inhibition ([14]; single agent, at 5 µM): -45.8% and -19.9%
inhibition ([15]; at 0.5 µM): -2.77% (inactive) and -21.4% (inactive)
inhibition [15, 17]: -13.1% and -9.57%
inhibition [15, 18]: 2.38% and -30.2%
inhibition ([15]; single agent, at 0.05 µM): 22.2% and -47.2%
inhibition ([15]; single agent, at 5 µM): 3.87% and -28.5%

— PubChem BioAssay
